# Results: publication PMC11062922 (Nature Chemical Biology, 2023)
# Like-named read-outs stand apart in the source and are kept apart here.
# Legend:
# Design in all cases: species or system human, MV4-11 + K-562 + COLO205 + SK-N-BE2 + OVCAR-8
# MAP4K5 = conditions: read-out: apparent Kd; compound concentrations:100 nM and 1000 nM (sheet 'Samples'); n = 1
# TAOK1 = conditions: read-out: apparent Kd; compound concentrations:100 nM and 1000 nM (sheet 'Samples'); n = 1
# EPHA4 = conditions: read-out: apparent Kd; compound concentrations:100 nM and 1000 nM (sheet 'Samples'); n = 1
# EPHB2 = conditions: read-out: apparent Kd, n = 1
# EPHB4 = conditions: read-out: apparent Kd; compound concentrations:100 nM and 1000 nM (sheet 'Samples'); n = 1
# NUAK1 = conditions: read-out: apparent Kd; compound concentrations:100 nM and 1000 nM (sheet 'Samples'); n = 1
# NQO2 = conditions: read-out: apparent Kd, n = 1
# GSK3B = conditions: read-out: apparent Kd, compound concentrations: 100 nM and 1000 nM (sheet 'Samples'), n = 1
# MAP2K2 = conditions: read-out: apparent Kd, n = 1
# RIOK2 = conditions: read-out: apparent Kd, n = 1
# SYK = conditions: read-out: apparent Kd; compound concentrations: 100 nM and 1000 nM (sheet 'Samples'), CATDS: 3.0941649644307598E-2; n = 1
# ADCK3 = conditions: read-out: apparent Kd, n = 1
# BMPR1A = conditions: read-out: apparent Kd; compound concentrations:100 nM and 1000 nM (sheet 'Samples'); n = 1
# TGFBR2 = conditions: read-out: apparent Kd; compound concentrations:100 nM and 1000 nM (sheet 'Samples'); n = 1
# CDKL5 = conditions: read-out: apparent Kd; compound concentrations:100 nM and 1000 nM (sheet 'Samples'); n = 1
# MAPK11 = conditions: read-out: apparent Kd, n = 1
# [1] = compound concentrations:100 nM and 1000 nM (sheet 'Samples')
smiles,measurement,setting,value
Cn1cc(-c2cnc(N)c3c(-c4ccc5c(c4)CCN5C(=O)Cc4ccccc4)csc23)cn1 [GSK2593074A],potency estimated from few doses,MAP4K5,302 nM
O=S(=O)(c1ccc(-c2ccnc3[nH]ccc23)cc1)N1CCCC1 [GSK846226A],potency estimated from few doses,TAOK1,1690 nM
COc1cc2ncn(-c3cc(OCCCc4ccccc4)c(C(N)=O)s3)c2cc1OC [GSK205189A],potency estimated from few doses,EPHA4,1250 nM
same,potency estimated from few doses,EPHB2; [1],697 nM
same,potency estimated from few doses,EPHB4,636 nM
same,potency estimated from few doses,NUAK1,1770 nM
CS(=O)(=O)c1ccc(-c2nc3n(c2-c2ccncc2)CCC3)cc1 [SKF-105942],potency estimated from few doses,"NQO2; compound concentrations: 100 nM and 1000 nM (sheet 'Samples'), CATDS: 0.142598499620046",1270 nM
COc1cc2ncn(-c3cc(OCc4sccc4Cl)c(C(N)=O)s3)c2cc1OC [GSK448459A],potency estimated from few doses,MAP4K5,30.8 nM
Cn1cc(C2=C(c3cn(CCCCCO)c4ccccc34)C(=O)NC2=O)c2ccccc21 [RO0318053-000],potency estimated from few doses,GSK3B; CATDS: 0.11014328392113699,504 nM
same,potency estimated from few doses,"NQO2; compound concentrations: 100 nM and 1000 nM (sheet 'Samples'), CATDS: 9.2585577918862794E-2",959 nM
Clc1ccc(-c2nn3ncccc3c2-c2ccnc(Nc3ccccc3)n2)cc1 [GW829055X],potency estimated from few doses,"MAP2K2; compound concentrations: 100 nM and 1000 nM (sheet 'Samples'), CATDS: 3.8918058303858701E-2",1250 nM
same,potency estimated from few doses,"RIOK2; compound concentrations: 100 nM and 1000 nM (sheet 'Samples'), CATDS: 3.5482707178261498E-2",1560 nM
same,potency estimated from few doses,SYK,2270 nM
Cc1ccc(-n2nc(C(C)(C)C)cc2NC(=O)Nc2ccc(OCCN3CCOCC3)cc2)cc1 [BIRB0876BS],potency estimated from few doses,ADCK3; [1],48.9 nM
Fc1cccc(COc2ccc(Nc3ncncc3C#Cc3ccccc3)cc2Cl)c1 [GW651576X],potency estimated from few doses,"MAP2K2; compound concentrations: 100 nM and 1000 nM (sheet 'Samples'), CATDS: 5.7439305981691703E-2",1350 nM
same,potency estimated from few doses,"RIOK2; compound concentrations: 100 nM and 1000 nM (sheet 'Samples'), CATDS: 5.4268483350181501E-2",1510 nM
NC(=O)c1cccnc1COc1cc(-c2ccc(N3CCOCC3)nc2)cc2ncccc12 [BI01125081],potency estimated from few doses,ADCK3; [1],257 nM
same,potency estimated from few doses,BMPR1A,1370 nM
same,potency estimated from few doses,NUAK1,1080 nM
same,potency estimated from few doses,TGFBR2,1310 nM
Nc1c(C(=O)c2ccccc2)cnn1-c1ccc(F)cc1 [RO1151246-000],potency estimated from few doses,CDKL5,997 nM
same,potency estimated from few doses,MAP2K2; [1],1540 nM
same,potency estimated from few doses,MAPK11; [1],1420 nM
same,potency estimated from few doses,RIOK2; [1],1700 nM
COc1ccc(-c2nn3ncccc3c2-c2ccnc(Nc3ccc4c(c3)OCCO4)n2)cc1 [GW827106X],potency estimated from few doses,"MAPK11; compound concentrations: 100 nM and 1000 nM (sheet 'Samples'), CATDS: 6.1190831662216998E-2",956 nM
Cc1ccc(CC(=O)N2CCc3cc(-c4cn(C)c5ncnc(N)c45)ccc32)cc1 [GSK2634758A],potency estimated from few doses,"NQO2; compound concentrations: 100 nM and 1000 nM (sheet 'Samples'), CATDS: 0.188092935593722",1120 nM
COc1cc2ncn(-c3cc(O[C@H](C)c4ccccc4Cl)c(C(N)=O)s3)c2cc1OC [GSK237701A],potency estimated from few doses,MAP4K5,1160 nM
Cc1[nH]nc2c1N=C(c1ccccc1Cl)c1cc([N+](=O)[O-])ccc1N2 [RO0274406-000],potency estimated from few doses,GSK3B; CATDS: 0.102894851356177,472 nM
Fc1ccc(-c2ncn(C3CCNCC3)c2-c2ccnc(Oc3ccc4c(c3)OCO4)n2)cc1 [SB-250715],potency estimated from few doses,MAP2K2; [1],1560 nM
same,potency estimated from few doses,MAPK11; [1],40.4 nM
same,potency estimated from few doses,RIOK2; [1],1920 nM
Cn1cc(C2=C(c3ccccc3[N+](=O)[O-])C(=O)NC2=O)c2ccccc21 [RO0317753-000],potency estimated from few doses,GSK3B; CATDS: 0.304149371612502,27.6 nM
same,potency estimated from few doses,"NQO2; compound concentrations: 100 nM and 1000 nM (sheet 'Samples'), CATDS: 7.9210826703434503E-2",1280 nM
CCCN1CCC(Oc2cc(Nc3nc(Nc4cccc(F)c4C(N)=O)c4cc[nH]c4n3)c(OC)cc2Cl)CC1 [GSK1713088A],potency estimated from few doses,"ADCK3; compound concentrations: 100 nM and 1000 nM (sheet 'Samples'), CATDS: 0.349456505086152",604 nM
COc1ccc(Nc2nccc(N3CCC(NC(=O)Nc4cccc(OC)c4)C3)n2)cc1 (stereo not drawn) [GSK1379742A],potency estimated from few doses,"MAP2K2; compound concentrations: 100 nM and 1000 nM (sheet 'Samples'), CATDS: 0.114470387989454",1980 nM
COc1ccc(C2=C(Nc3cccc(O)c3)C(=O)NC2=O)cc1 [SB-390766],potency estimated from few doses,TGFBR2,2030 nM
Cn1cc(C2=C(c3cccc([N+](=O)[O-])c3)C(=O)NC2=O)c2ccccc21 [RO0317474-000],potency estimated from few doses,"NQO2; compound concentrations: 100 nM and 1000 nM (sheet 'Samples'), CATDS: 0.12983117909003999",1960 nM
COc1ccc(COc2ccc(Cc3cnc(N)nc3N)cc2OC)cc1 [GW632580X],potency estimated from few doses,MAP2K2; [1],1630 nM
COc1ccc(C2=C(c3cn(C)c4ccccc34)C(=O)NC2=O)cc1OC [RO3206363-000],potency estimated from few doses,"EPHB2; compound concentrations: 100 nM and 1000 nM (sheet 'Samples'), CATDS: 3.4039918374270103E-2",1430 nM
same,potency estimated from few doses,GSK3B; CATDS: 4.2103313064090798E-2,722 nM
same,potency estimated from few doses,"NQO2; compound concentrations: 100 nM and 1000 nM (sheet 'Samples'), CATDS: 4.2100406306544602E-2",722 nM
Cl.Fc1cccc(COc2ccc(Nc3ncnc4cc(-c5ccc[nH]5)sc34)cc2Cl)c1 [GW693881A],potency estimated from few doses,"NQO2; compound concentrations: 100 nM and 1000 nM (sheet 'Samples'), CATDS: 0.24245202120631801",560 nM
CC(=O)Nc1ccc2c(C3=C(c4cn(C)c5ccccc45)C(=O)NC3=O)cn(C)c2c1 [RO0317596-000],potency estimated from few doses,GSK3B; CATDS: 0.12883781394947599,1100 nM
same,potency estimated from few doses,"NQO2; compound concentrations: 100 nM and 1000 nM (sheet 'Samples'), CATDS: 0.111698981376187",1590 nM
COc1cc(F)c(F)c(F)c1C(=O)c1cnc(NC2CCN(S(C)(=O)=O)CC2)nc1N [RO4600703-000],potency estimated from few doses,NQO2; [1],426 nM
